The text below walks through data of paper PMC12864922, “TDP-43 directly inhibits mRNA accumulation in neurites through modulation of mRNA stability”.

Sequences and labels used below:
B1: ENSMUSG00000029636.395|Wasf3|50:54 (ssRNA)
RNA: GGGAGUUCUACAGUCCGACGAUCGCUUCGAUAUCCGCAUGCUAAAUCUACAGAUCGCAAGGUUGUUUUAUAUUAUCCCCUUAUAGUGUUCCAACACAAUUGUAGCUGAGUUUCAGAUACGGUAUUUUCUCAUAGUGUAAACUCAGGCAGAUGAAUAGCUGGAGAGUGGGUGGAUGGAUGGGUGAGUAUAUGGGUAGAUAAAUGGAUGAGUGGAUGGGUGGGUUAGGUGGGUAAGUAGCUAGGUGGAUGGGUGGGUGGAUACAUGGAUGAGUGGAUGGGUGGAUUGGUGGGUGAGUGGAUAGGUCUCUUGCGGUCGCACUAGUGUGGAAUUCUCGGGUGUCAAGG
B2: ENSMUSG00000029636.410|Wasf3 (ssRNA)
RNA: GGGAGUUCUACAGUCCGACGAUCGCUUCGAUAUCCGCAUGCUAGUGUAAACUCAGGCAGAUGAAUAGCUGGAGAGUGGGUGGAUGGAUGGGUGAGUAUAUGGGUAGAUAAAUGGAUGAGUGGAUGGGUGGGUUAGGUGGGUAAGUAGCUAGGUGGAUGGGUGGGUGGAUACAUGGAUGAGUGGAUGGGUGGAUUGGUGGGUGAGUGGAUAGGUGAAUGGAUGAUAGGUGGUGGAUGGUUGAGUGGGUGGAUUCAUGAUGGAUGGAUGGAUGGAUGGAUGGAUGGAUGGAUGGAUGAGUGGAUGCUCUUGCGGUCGCACUAGUGUGGAAUUCUCGGGUGUCAAGG
B3: ENSMUSG00000029636.411|Wasf3 (ssRNA)
RNA: GGGAGUUCUACAGUCCGACGAUCGCUUCGAUAUCCGCAUGCUAACUCAGGCAGAUGAAUAGCUGGAGAGUGGGUGGAUGGAUGGGUGAGUAUAUGGGUAGAUAAAUGGAUGAGUGGAUGGGUGGGUUAGGUGGGUAAGUAGCUAGGUGGAUGGGUGGGUGGAUACAUGGAUGAGUGGAUGGGUGGAUUGGUGGGUGAGUGGAUAGGUGAAUGGAUGAUAGGUGGUGGAUGGUUGAGUGGGUGGAUUCAUGAUGGAUGGAUGGAUGGAUGGAUGGAUGGAUGGAUGGAUGAGUGGAUGGAUAAUCUCUUGCGGUCGCACUAGUGUGGAAUUCUCGGGUGUCAAGG
B4: ENSMUSG00000029636.407|Wasf3 (ssRNA)
RNA: GGGAGUUCUACAGUCCGACGAUCGCUUCGAUAUCCGCAUGCUAAUACGGUAUUUUCUCAUAGUGUAAACUCAGGCAGAUGAAUAGCUGGAGAGUGGGUGGAUGGAUGGGUGAGUAUAUGGGUAGAUAAAUGGAUGAGUGGAUGGGUGGGUUAGGUGGGUAAGUAGCUAGGUGGAUGGGUGGGUGGAUACAUGGAUGAGUGGAUGGGUGGAUUGGUGGGUGAGUGGAUAGGUGAAUGGAUGAUAGGUGGUGGAUGGUUGAGUGGGUGGAUUCAUGAUGGAUGGAUGGAUGGAUGGAUGGAUGGACUCUUGCGGUCGCACUAGUGUGGAAUUCUCGGGUGUCAAGG
B5: ENSMUSG00000029636.392|Wasf3|68:72 (ssRNA)
RNA: GGGAGUUCUACAGUCCGACGAUCGCUUCGAUAUCCGCAUGCUACAUUUCAUGCUUAUACUUAAUCUACAGAUCGCAAGGUUGUUUUAUAUUAUCCCCUUAUAGUGUUCCAACACAAUUGUAGCUGAGUUUCAGAUACGGUAUUUUCUCAUAGUGUAAACUCAGGCAGAUGAAUAGCUGGAGAGUGGGUGGAUGGAUGGGUGAGUAUAUGGGUAGAUAAAUGGAUGAGUGGAUGGGUGGGUUAGGUGGGUAAGUAGCUAGGUGGAUGGGUGGGUGGAUACAUGGAUGAGUGGAUGGGUGGAUUGCUCUUGCGGUCGCACUAGUGUGGAAUUCUCGGGUGUCAAGG
B6: ENSMUSG00000029636.408|Wasf3 (ssRNA)
RNA: GGGAGUUCUACAGUCCGACGAUCGCUUCGAUAUCCGCAUGCUAUAUUUUCUCAUAGUGUAAACUCAGGCAGAUGAAUAGCUGGAGAGUGGGUGGAUGGAUGGGUGAGUAUAUGGGUAGAUAAAUGGAUGAGUGGAUGGGUGGGUUAGGUGGGUAAGUAGCUAGGUGGAUGGGUGGGUGGAUACAUGGAUGAGUGGAUGGGUGGAUUGGUGGGUGAGUGGAUAGGUGAAUGGAUGAUAGGUGGUGGAUGGUUGAGUGGGUGGAUUCAUGAUGGAUGGAUGGAUGGAUGGAUGGAUGGAUGGAUGCUCUUGCGGUCGCACUAGUGUGGAAUUCUCGGGUGUCAAGG
B7: ENSMUSG00000029636.403|Wasf3 (ssRNA)
RNA: GGGAGUUCUACAGUCCGACGAUCGCUUCGAUAUCCGCAUGCUAAUGUGUAUUGUAGCUGAGUUUCAGAUACGGUAUUUUCUCAUAGUGUAAACUCAGGCAGAUGAAUAGCUGGAGAGUGGGUGGAUGGAUGGGUGAGUAUAUGGGUAGAUAAAUGGAUGAGUGGAUGGGUGGGUUAGGUGGGUAAGUAGCUAGGUGGAUGGGUGGGUGGAUACAUGGAUGAGUGGAUGGGUGGAUUGGUGGGUGAGUGGAUAGGUGAAUGGAUGAUAGGUGGUGGAUGGUUGAGUGGGUGGAUUCAUGAUGGACUCUUGCGGUCGCACUAGUGUGGAAUUCUCGGGUGUCAAGG
B8: ENSMUSG00000029636.397|Wasf3 (ssRNA)
RNA: GGGAGUUCUACAGUCCGACGAUCGCUUCGAUAUCCGCAUGCUAGCAAGGUUGUUUUAUAUUAUCCCCUUAUAGUGUUCCAUGUGUAUUGUAGCUGAGUUUCAGAUACGGUAUUUUCUCAUAGUGUAAACUCAGGCAGAUGAAUAGCUGGAGAGUGGGUGGAUGGAUGGGUGAGUAUAUGGGUAGAUAAAUGGAUGAGUGGAUGGGUGGGUUAGGUGGGUAAGUAGCUAGGUGGAUGGGUGGGUGGAUACAUGGAUGAGUGGAUGGGUGGAUUGGUGGGUGAGUGGAUAGGUGAAUGGAUGAUACUCUUGCGGUCGCACUAGUGUGGAAUUCUCGGGUGUCAAGG
B9: ENSMUSG00000029636.416|Wasf3 (ssRNA)
RNA: GGGAGUUCUACAGUCCGACGAUCGCUUCGAUAUCCGCAUGCUAUGGAUGGAUGGGUGAGUAUAUGGGUAGAUAAAUGGAUGAGUGGAUGGGUGGGUUAGGUGGGUAAGUAGCUAGGUGGAUGGGUGGGUGGAUACAUGGAUGAGUGGAUGGGUGGAUUGGUGGGUGAGUGGAUAGGUGAAUGGAUGAUAGGUGGUGGAUGGUUGAGUGGGUGGAUUCAUGAUGGAUGGAUGGAUGGAUGGAUGGAUGGAUGGAUGGAUGAGUGGAUGGAUAAUAGGUUGAUGGGUGGAUAGGUAGAUGAGUGACUCUUGCGGUCGCACUAGUGUGGAAUUCUCGGGUGUCAAGG
B10: ENSMUSG00000029636.401|Wasf3|14:18 (ssRNA)
RNA: GGGAGUUCUACAGUCCGACGAUCGCUUCGAUAUCCGCAUGCUAUUAUAGUGUUCCAACACAAUUGUAGCUGAGUUUCAGAUACGGUAUUUUCUCAUAGUGUAAACUCAGGCAGAUGAAUAGCUGGAGAGUGGGUGGAUGGAUGGGUGAGUAUAUGGGUAGAUAAAUGGAUGAGUGGAUGGGUGGGUUAGGUGGGUAAGUAGCUAGGUGGAUGGGUGGGUGGAUACAUGGAUGAGUGGAUGGGUGGAUUGGUGGGUGAGUGGAUAGGUGAAUGGAUGAUAGGUGGUGGAUGGUUGAGUGGGUGGCUCUUGCGGUCGCACUAGUGUGGAAUUCUCGGGUGUCAAGG
B11: ENSMUSG00000029636.415|Wasf3 (ssRNA)
RNA: GGGAGUUCUACAGUCCGACGAUCGCUUCGAUAUCCGCAUGCUAAGUGGGUGGAUGGAUGGGUGAGUAUAUGGGUAGAUAAAUGGAUGAGUGGAUGGGUGGGUUAGGUGGGUAAGUAGCUAGGUGGAUGGGUGGGUGGAUACAUGGAUGAGUGGAUGGGUGGAUUGGUGGGUGAGUGGAUAGGUGAAUGGAUGAUAGGUGGUGGAUGGUUGAGUGGGUGGAUUCAUGAUGGAUGGAUGGAUGGAUGGAUGGAUGGAUGGAUGGAUGAGUGGAUGGAUAAUAGGUUGAUGGGUGGAUAGGUAGAUCUCUUGCGGUCGCACUAGUGUGGAAUUCUCGGGUGUCAAGG
B12: ENSMUSG00000029636.393|Wasf3|62:66 (ssRNA)
RNA: GGGAGUUCUACAGUCCGACGAUCGCUUCGAUAUCCGCAUGCUAAUGCUUAUACUUAAUCUACAGAUCGCAAGGUUGUUUUAUAUUAUCCCCUUAUAGUGUUCCAACACAAUUGUAGCUGAGUUUCAGAUACGGUAUUUUCUCAUAGUGUAAACUCAGGCAGAUGAAUAGCUGGAGAGUGGGUGGAUGGAUGGGUGAGUAUAUGGGUAGAUAAAUGGAUGAGUGGAUGGGUGGGUUAGGUGGGUAAGUAGCUAGGUGGAUGGGUGGGUGGAUACAUGGAUGAGUGGAUGGGUGGAUUGGUGGGUCUCUUGCGGUCGCACUAGUGUGGAAUUCUCGGGUGUCAAGG

In all, about 9,900 sequences were measured (“r (bound/input frequency ratio)”: median about 0.7, highest 2% from about 6.5 on). Many of the other results were omitted from the sample, so the highest values are more common in it than they were.

TDP-43, sequence (Q13148 whole entry): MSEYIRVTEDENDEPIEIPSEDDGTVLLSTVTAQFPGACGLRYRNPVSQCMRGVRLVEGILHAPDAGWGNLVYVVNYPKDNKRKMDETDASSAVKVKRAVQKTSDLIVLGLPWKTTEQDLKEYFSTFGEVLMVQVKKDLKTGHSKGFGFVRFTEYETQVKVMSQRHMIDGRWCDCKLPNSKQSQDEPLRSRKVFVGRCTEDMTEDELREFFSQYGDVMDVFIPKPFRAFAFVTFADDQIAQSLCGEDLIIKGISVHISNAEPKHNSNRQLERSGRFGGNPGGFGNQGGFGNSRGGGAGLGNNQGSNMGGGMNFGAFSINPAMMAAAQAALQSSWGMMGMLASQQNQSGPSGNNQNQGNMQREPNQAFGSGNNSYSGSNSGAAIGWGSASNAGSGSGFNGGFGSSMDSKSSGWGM

The target of the test is TDP-43 (Homo sapiens, UniProt Q13148 1-414). The test can be described thus: RNA Bind-n-Seq with designed 260-mer pool; 25 mM Tris-HCl, 150 mM KCl, 3 mM MgCl2, BSA (printed 500 mg/mL), 20 units/mL SUPERase IN; pH not stated; 500 nM RNA pool, 1 h, 4 C; TDP-43 5, 50, 500 nM; high values mean tight binding. Particulars: protein: recombinant; tags: SBP (GST cleaved off with PreScission; pGEX-GST-SBP). The method in brief:
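Recombinant SBP-tagged TDP-43 at 5, 50 or 500 nM was captured on streptavidin beads, then incubated 1 h at 4 °C with 500 nM of an in vitro-transcribed 260-nt 3′ UTR oligo pool in 25 mM Tris-HCl, 150 mM KCl, 3 mM MgCl2, BSA and SUPERase IN. Bound RNA was washed, eluted with biotin, reverse transcribed, PCR-amplified and sequenced. Binding is R, each oligo's mapped-read-normalized abundance in the bound sample divided by its abundance in input. Duplicates used two independent protein batches.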
As for B1, the binding signal was 4.72 R (bound/input frequency ratio). As for B2, the binding signal is 2.97 R (bound/input frequency ratio). For the molecule B3, the binding signal was 7.25 R (bound/input frequency ratio).

B4: the binding signal was 3.52 R (bound/input frequency ratio). As for B5, the binding signal is 4.14 R (bound/input frequency ratio). As for B6, the binding signal is 20.3 R (bound/input frequency ratio). For B7, the binding signal was 15.4 R (bound/input frequency ratio). To B8 belongs 4.09 R (bound/input frequency ratio); to B9, 6.38 R (bound/input frequency ratio).

On to B10, for which the binding signal was 4.07 R (bound/input frequency ratio). Consider B11, for which the binding signal is 2.19 R (bound/input frequency ratio). Regarding B12, the binding signal was 6.94 R (bound/input frequency ratio).
